Test results as given in PubChem BioAssay AID1159580 (chemical genetic matrix, 2015).
Several values for one entry are separate records, joined by “and”; a condition that tells them apart may be missing. Equal entries are not always repeated. Screen size: about 5,500 compounds; about 2,000 (36%) were called active. Not shown: some 18% with an inconclusive outcome. No stated cut-off is given here; in the data, active means normalized growth mostly below about 0.91 (no sharp cut-off); inconclusive means no clear call, values can overlap the other calls; inactive means mostly above about 0.92. The list shows a part of the results.

Assay: chemical genetic growth profiling, strain panel (AID 1159580);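 further: tested at 20 µM; growth read once vehicle control cultures reached saturation at 30 °C; 1 = growth at the plate median or of vehicle wells; lower values mean less growth of the strain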
Details: S. cerevisiae deletion strains, growth OD

Measured: normalized growth

COc1cc(/C=C/C(=O)O)ccc1O
inactive: locus YAL021C, strain ccr4, active compounds read low 1 | locus YAL026C, strain drs2, active compounds read low 1.01 | locus YAL030W, strain snc1, active compounds read low 1.01 | locus YBL061C, strain skt5, active compounds read low 1.01 | locus YBR009C, strain hhf1, active compounds read low 1.02 | locus YBR021W, strain FUR4, active compounds read low 1.01 | locus YBR023C, strain chs3, active compounds read low 1.01 | locus YBR171W, strain sec66, active compounds read low 1.01 | locus YBR229C, strain ROT2, active compounds read low 1.01 | locus YBR231C, strain swc5, active compounds read low 1.01 | locus YBR279W, strain paf1, active compounds read low 1.01 | locus YCL011C, strain gbp2, active compounds read low 1.01 | locus YCL016C, strain dcc1, active compounds read low 1.01 | locus YCL029C, strain bik1, active compounds read low 0.977 | locus YCL061C, strain MRC1, active compounds read low 1.02 | locus YCL069W, strain vba3, active compounds read low 0.998 | locus YCR088W, strain abp1, active compounds read low 1.01 | locus YDL005C, strain med2, active compounds read low 1.02 | locus YDL035C, strain GPR1, active compounds read low 1.01 | locus YDL040C, strain nat1, active compounds read low 1 | locus YDL074C, strain BRE1, active compounds read low 1 | locus YDL101C, strain DUN1, active compounds read low 1.02 | locus YDL185W, strain tfp1, active compounds read low 0.971 | locus YDL192W, strain arf1, active compounds read low 0.986 | locus YDR001C, strain nth1, active compounds read low 1.01 | locus YDR069C, strain doa4, active compounds read low 1.03 | locus YDR101C, strain arx1, active compounds read low 0.961 | locus YDR137W, strain rgp1, active compounds read low 1.01 | locus YDR150W, strain NUM1, active compounds read low 1 | locus YDR159W, strain sac3, active compounds read low 0.98 | locus YDR162C, strain NBP2, active compounds read low 0.992 | locus YDR195W, strain ref2 0.966 | locus YDR297W, strain sur2, active compounds read low 1.01 | locus YDR318W, strain mcm21, active compounds read low 0.997 | locus YDR334W, strain swr1, active compounds read low 1.01 | locus YDR335W, strain msn5, active compounds read low 1.01 | locus YDR388W, active compounds read low 0.979 | locus YDR392W, strain spt3, active compounds read low 0.985 | locus YDR502C, strain sam2, active compounds read low 0.984 | locus YEL003W, strain gim4, active compounds read low 1 | locus YEL037C, strain rad23, active compounds read low 1.01 | locus YEL061C, strain CIN8 (second series), active compounds read low 1.01 | locus YEL061C, strain CIN8, active compounds read low 0.972 | locus YER015W, strain faa2, active compounds read low 1.01 | locus YER016W, strain bim1, active compounds read low 1 | locus YER110C, active compounds read low 0.981 | locus YER111C, strain swi4, active compounds read low 1.01 | locus YER155C, strain BEM2 (second series), active compounds read low 0.999 | locus YER155C, strain BEM2, active compounds read low 1 | locus YER167W, strain BCK2, active compounds read low 0.973 | locus YFR010W, strain ubp6, active compounds read low 1.01 | locus YGL078C, strain dbp3, active compounds read low 0.983 | locus YGL086W, strain mad1, active compounds read low 0.952 | locus YGL167C, strain pmr1, active compounds read low 1.01 | locus YGL173C, strain kem1, active compounds read low 1.01 | locus YGL227W, strain vid30, active compounds read low 1.01 | locus YGL240W, strain doc1, active compounds read low 1.02 | locus YGL248W, strain PDE1, active compounds read low 1.02 | locus YGL253W, strain hxk2, active compounds read low 0.997 | locus YGR135W, strain pre9, active compounds read low 0.995 | locus YGR252W, strain gcn5, active compounds read low 1.07 | locus YHR013C, strain ard1, active compounds read low 0.996 | locus YHR027C, strain rpn1, active compounds read low 1 | locus YHR030C, strain SLT2, active compounds read low 0.993 and 1.02 | locus YHR079C, strain IRE1 (second series), active compounds read low 0.972 | locus YHR079C, strain IRE1, active compounds read low 1.05 | locus YHR094C, strain hxt1, active compounds read low 0.966 | locus YHR129C, strain ARP1, active compounds read low 1 | locus YHR142W, strain chs7, active compounds read low 1.01 | locus YHR200W, strain rpn10, active compounds read low 0.989 | locus YIL066C, strain RNR3, active compounds read low 1 | locus YIL073C, strain SPO22, active compounds read low 0.99 | locus YIL125W, strain kgd1, active compounds read low 0.968 | locus YIR030C, strain dcg1, active compounds read low 0.983 | locus YJL092W, strain hpr5, active compounds read low 1.01 | locus YJL095W, strain BCK1 (second series), active compounds read low 1.01 | locus YJL095W, strain BCK1, active compounds read low 1.03 and 1 | locus YJL115W, strain asf1, active compounds read low 1.01 | locus YJL129C, strain trk1, active compounds read low 1.01 | locus YJL134W, strain LCB3, active compounds read low 0.999 | locus YJL154C, strain vps35, active compounds read low 1 | locus YJL164C, strain tpk1, active compounds read low 1 | locus YJL166W, strain qcr8, active compounds read low 1.02 | locus YJL168C, strain set2, active compounds read low 0.984 | locus YJL187C, strain SWE1 (second series), active compounds read low 1.01 | locus YJR043C, strain POL32, active compounds read low 1.03 | locus YJR066W, strain TOR1, active compounds read low 0.995 | locus YKL009W, strain mrt4, active compounds read low 1.01 | locus YKL068W, active compounds read low 0.974 | locus YKL085W, strain MDH1 (second series), active compounds read low 0.977 | locus YKL085W, strain MDH1, active compounds read low 0.977 | locus YKL160W, strain elf1, active compounds read low 1.01 | locus YKL190W, strain CNB1, active compounds read low 0.995 | locus YKR001C, strain vps1, active compounds read low 0.967 | locus YKR026C, strain gcn3, active compounds read low 1.02 | locus YKR091W, strain srl3, active compounds read low 1.01 | locus YLL001W, strain dnm1, active compounds read low 1.01 | locus YLL026W, active compounds read low 1.01 | locus YLL041C, strain sdh2, active compounds read low 1.01 | locus YLR027C, strain aat2, active compounds read low 1.01 | locus YLR039C, strain RIC1, active compounds read low 0.99 | locus YLR058C, strain SHM2, active compounds read low 1.01 | locus YLR102C, strain apc9, active compounds read low 0.98 | locus YLR113W, strain HOG1, active compounds read low 0.958 | locus YLR221C, strain rsa3, active compounds read low 1.01 | locus YLR258W, strain gsy2, active compounds read low 1.01 | locus YLR262C, strain YPT6 (second series), active compounds read low 1.01 | locus YLR262C, strain YPT6, active compounds read low 1.01 | locus YLR268W, strain sec22, active compounds read low 0.967 | locus YLR320W, strain mms22, active compounds read low 1 | locus YLR330W, strain CHS5, active compounds read low 1.01 | locus YLR342W, strain FKS1 (second series), active compounds read low 1.02 | locus YLR342W, strain FKS1, active compounds read low 1.02 | locus YLR357W, strain rsc2, active compounds read low 1.01 | locus YLR370C, strain arc18, active compounds read low 1.02 | locus YLR371W, strain rom2, active compounds read low 0.936 | locus YLR384C, strain iki3, active compounds read low 1.01 | locus YLR418C, strain cdc73, active compounds read low 0.968 | locus YML016C, strain PPZ1, active compounds read low 1.01 | locus YML032C, strain rad52, active compounds read low 1.01 | locus YML120C, strain ndi1, active compounds read low 1 | locus YML124C, strain tub3, active compounds read low 0.984 | locus YMR058W, strain fet3, active compounds read low 1.02 | locus YMR078C, strain ctf18, active compounds read low 0.984 | locus YMR125W, strain sto1, active compounds read low 1 | locus YMR129W, active compounds read low 1.01 | locus YMR205C, strain PFK2, active compounds read low 1.01 | locus YMR223W, strain ubp8, active compounds read low 1.01 | locus YMR231W, strain pep5, active compounds read low 1.01 | locus YMR263W, strain SAP30, active compounds read low 1 | locus YMR307W, strain GAS1, active compounds read low 0.99 | locus YNL067W, strain RPL9B, active compounds read low 1 | locus YNL071W, strain lat1, active compounds read low 1 | locus YNL183C, strain NPR1, active compounds read low 1 | locus YNL209W, strain ssb2, active compounds read low 1.01 | locus YNL233W, strain BNI4, active compounds read low 1.01 | locus YNL248C, strain rpa49, active compounds read low 1.01 | locus YNL250W, strain rad50, active compounds read low 0.995 | locus YNL271C, strain bni1, active compounds read low 1 | locus YNL298W, strain CLA4, active compounds read low 0.981 | locus YNL307C, strain MCK1, active compounds read low 0.977 | locus YNL322C, strain KRE1 (second series), active compounds read low 1.01 | locus YNL322C, strain KRE1, active compounds read low 0.999 | locus YNR049C, strain mso1, active compounds read low 1.01 | locus YNR052C, strain pop2, active compounds read low 0.991 | locus YOL012C, strain htz1 0.646 | locus YOL147C, strain pex11, active compounds read low 0.969 | locus YOR001W, strain rrp6, active compounds read low 1.06 | locus YOR061W, strain CKA2, active compounds read low 1.01 | locus YOR069W, strain VPS5, active compounds read low 0.995 | locus YOR070C, strain gyp1, active compounds read low 1.01 | locus YOR080W, strain dia2, active compounds read low 1.01 | locus YOR083W, strain WHI5, active compounds read low 1.02 | locus YOR106W, strain vam3, active compounds read low 1.03 | locus YOR136W, strain idh2, active compounds read low 0.974 | locus YOR144C, strain elg1, active compounds read low 0.977 | locus YOR184W, strain ser1, active compounds read low 1.01 | locus YOR231W, strain MKK1, active compounds read low 1.03 | locus YOR265W, strain rbl2, active compounds read low 1 | locus YOR270C, strain vph1, active compounds read low 0.994 | locus YOR290C, strain snf2, active compounds read low 1.01 | locus YOR316C, strain cot1, active compounds read low 0.981 | locus YPL051W, strain arl3, active compounds read low 1.01 | locus YPL078C, strain atp4, active compounds read low 1.02 | locus YPL106C, strain sse1, active compounds read low 1.01 | locus YPL240C, strain hsp82, active compounds read low 1.02 | locus YPL241C, strain CIN2, active compounds read low 0.999 | locus YPL256C, strain CLN2, active compounds read low 1 | locus YPR119W, strain clb2, active compounds read low 0.975 | locus YPR141C, strain kar3, active compounds read low 0.975 | locus YPR163C, strain tif3, active compounds read low 0.977 | locus YPR167C, strain met16, active compounds read low 0.992 | strain wtn01, active compounds read low 0.968
